# Measured values published in the OligoGym collection.
# Tests used:
# Experiment in all cases: pooled miR-30 sensor sort-seq; sequence = guide strand
# Conditions in all cases: shRNA
# [1] = biological target: DCPS
# [2] = biological target: DCTN6
# [3] = biological target: DCST1
# [4] = biological target: DCX
# [5] = biological target: DNAJC13
# [6] = biological target: DNMT3L
# [7] = biological target: DPRX
# [8] = biological target: DSPP
# [9] = biological target: DQX1
# Note: reference of the scale not given here.
sequence,measurement,setting,value
TTATACACCCACTGGATGCTGA,sensor-assay potency score (higher = more potent),[1],-0.178
TTAGGGTGGATCACTGTCCGAG,sensor-assay potency score (higher = more potent),[2],-0.692
TTCTGCAGTCTGAAGCCGGAGA,sensor-assay potency score (higher = more potent),[1],-0.8
TAGGTTTTGGTTCTGGATCTTC,sensor-assay potency score (higher = more potent),[2],-0.00342
TTCTTCGTAGATGTTCATGGGG,sensor-assay potency score (higher = more potent),[3],0.19
TTGTAGAGGAACAGGATCCGCT,sensor-assay potency score (higher = more potent),[3],-0.486
TACCATTTCCAACTCCTGCCTC,sensor-assay potency score (higher = more potent),[1],-0.586
TTCTCTTATATGGACTGTCTAT,sensor-assay potency score (higher = more potent),[4],-0.935
TTTCTACACATACAACTGCTCC,sensor-assay potency score (higher = more potent),[2],-0.672
TTCTGCAGGTGTTTCTCTGTGG,sensor-assay potency score (higher = more potent),[1],0.117
TTTCATAGTCTTCTTTAGGTGG,sensor-assay potency score (higher = more potent),[2],-0.245
TATCCCAGGACAAAGAGCCTGC,sensor-assay potency score (higher = more potent),[3],-0.178
ATTCCTGTAGTCATCTCCCGTC,sensor-assay potency score (higher = more potent),[1],-0.108
TTGATCTGCAGCTCCACGGTGC,sensor-assay potency score (higher = more potent),[3],-0.609
TTCTTTGCCCTCTTGTGCCATT,sensor-assay potency score (higher = more potent),[3],-1.23
TTTCATCAAGAAATCCAGCTGT,sensor-assay potency score (higher = more potent),[2],0.825
TAGGTCATTGTAGAGGAACAGG,sensor-assay potency score (higher = more potent),[3],-1.31
TTGATCACAATGCTGTTCCTTA,sensor-assay potency score (higher = more potent),[4],0.503
TAATTCTTGCTTTAGGGTGGAT,sensor-assay potency score (higher = more potent),[2],-0.47
TATCTTGTCCTTTTGTCTCTTC,sensor-assay potency score (higher = more potent),[5],0.492
ATGTCTTCTATATTTCGCTGGT,sensor-assay potency score (higher = more potent),[6],-0.668
TTGGGGTACAGGATGAGCTGGA,sensor-assay potency score (higher = more potent),[7],0.271
TTGTGTCTTGACATTGCCTTTG,sensor-assay potency score (higher = more potent),[8],-0.762
TCGATGACCCGTGTACACCAGG,sensor-assay potency score (higher = more potent),[7],-1.09
TTCAGCAGCTCATAGTAGCGGG,sensor-assay potency score (higher = more potent),[9],-0.681
AACACTAGCACATCTCCTGGAA,sensor-assay potency score (higher = more potent),[9],0.212
TGTACTGACACATTTGATCTTG,sensor-assay potency score (higher = more potent),[8],0.307
TGAGTGACCACAACCTTTCGGG,sensor-assay potency score (higher = more potent),[9],0.181
TGCTTCTTAGTGAACATGGTTC,sensor-assay potency score (higher = more potent),[7],-0.891
TAGTATGACACCCAGATCTGAC,sensor-assay potency score (higher = more potent),[9],-0.721
